Laboratory results from the supplement of paper PMC11732987, “Enantioselective OTUD7B fragment discovery through chemoproteomics screening and high-throughput optimisation” (Communications Chemistry, 2025).

Key:
Experiment in all cases: log2 ratio of Biotin-Ahx-Ub-VS probe labelling (fragment/DMSO); higher = less target engagement (more negative = stronger competition), active = hit call of the paper (q ≤ 0.05, log2 ratio ≤ -1)
Details in all cases: compound concentration: 200 uM; treatment time: 3 h
[1] = molecular target: T1, USP19 (UniProt O94966)
T1 sequence (whole entry): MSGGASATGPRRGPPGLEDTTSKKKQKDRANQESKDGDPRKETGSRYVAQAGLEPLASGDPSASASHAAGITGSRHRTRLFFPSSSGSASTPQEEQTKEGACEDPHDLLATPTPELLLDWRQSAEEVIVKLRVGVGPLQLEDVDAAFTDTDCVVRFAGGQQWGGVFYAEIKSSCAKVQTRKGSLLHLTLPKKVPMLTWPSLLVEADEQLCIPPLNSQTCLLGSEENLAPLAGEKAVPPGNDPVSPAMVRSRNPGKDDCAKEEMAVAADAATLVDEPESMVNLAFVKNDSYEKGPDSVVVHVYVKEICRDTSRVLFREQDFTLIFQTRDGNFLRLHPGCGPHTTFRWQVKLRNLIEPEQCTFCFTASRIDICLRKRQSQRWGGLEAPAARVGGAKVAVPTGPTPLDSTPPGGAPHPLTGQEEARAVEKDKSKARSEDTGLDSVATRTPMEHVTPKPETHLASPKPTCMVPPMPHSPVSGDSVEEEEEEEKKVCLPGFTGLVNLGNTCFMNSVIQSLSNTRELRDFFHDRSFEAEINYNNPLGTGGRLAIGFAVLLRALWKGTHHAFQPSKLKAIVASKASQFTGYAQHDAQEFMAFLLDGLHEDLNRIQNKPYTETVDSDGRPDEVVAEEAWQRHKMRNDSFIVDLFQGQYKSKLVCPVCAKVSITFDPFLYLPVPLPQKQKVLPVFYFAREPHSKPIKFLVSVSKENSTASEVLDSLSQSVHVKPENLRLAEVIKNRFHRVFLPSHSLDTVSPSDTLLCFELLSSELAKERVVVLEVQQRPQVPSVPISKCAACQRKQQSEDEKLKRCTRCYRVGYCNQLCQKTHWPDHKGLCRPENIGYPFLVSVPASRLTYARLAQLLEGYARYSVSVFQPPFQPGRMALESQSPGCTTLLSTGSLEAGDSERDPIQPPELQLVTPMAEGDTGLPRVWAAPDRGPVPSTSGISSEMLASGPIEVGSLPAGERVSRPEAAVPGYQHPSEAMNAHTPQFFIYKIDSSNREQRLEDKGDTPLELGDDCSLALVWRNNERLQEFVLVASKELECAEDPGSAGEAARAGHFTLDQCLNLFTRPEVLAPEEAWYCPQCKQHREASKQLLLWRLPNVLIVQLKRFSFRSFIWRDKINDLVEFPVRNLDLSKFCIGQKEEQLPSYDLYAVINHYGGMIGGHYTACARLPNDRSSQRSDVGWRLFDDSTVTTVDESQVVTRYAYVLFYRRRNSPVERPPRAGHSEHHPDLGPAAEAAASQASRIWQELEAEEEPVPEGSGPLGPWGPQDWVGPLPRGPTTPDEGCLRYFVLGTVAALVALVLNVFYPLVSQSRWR
Outline: (§1)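 Using Biotin-Ahx-Ub-VS at 0.5 µM final for 1 h, DUBs were labelled in HEK293T lysate (495 µg per sample) that had first been treated in triplicate with fragment at 200 µM or vehicle for 3 h. NeutrAvidin enrichment, LysC and trypsin digestion and diaPASEF LC-MS/MS followed. Spectronaut label-free quantities were global-median-normalised. Values are average log2 fragment/vehicle ratios by unpaired t-test, using proteins with ≥2 unique peptides.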

[2] = molecular target: T2, USP22 (UniProt Q9UPT9)
T2 sequence (whole entry): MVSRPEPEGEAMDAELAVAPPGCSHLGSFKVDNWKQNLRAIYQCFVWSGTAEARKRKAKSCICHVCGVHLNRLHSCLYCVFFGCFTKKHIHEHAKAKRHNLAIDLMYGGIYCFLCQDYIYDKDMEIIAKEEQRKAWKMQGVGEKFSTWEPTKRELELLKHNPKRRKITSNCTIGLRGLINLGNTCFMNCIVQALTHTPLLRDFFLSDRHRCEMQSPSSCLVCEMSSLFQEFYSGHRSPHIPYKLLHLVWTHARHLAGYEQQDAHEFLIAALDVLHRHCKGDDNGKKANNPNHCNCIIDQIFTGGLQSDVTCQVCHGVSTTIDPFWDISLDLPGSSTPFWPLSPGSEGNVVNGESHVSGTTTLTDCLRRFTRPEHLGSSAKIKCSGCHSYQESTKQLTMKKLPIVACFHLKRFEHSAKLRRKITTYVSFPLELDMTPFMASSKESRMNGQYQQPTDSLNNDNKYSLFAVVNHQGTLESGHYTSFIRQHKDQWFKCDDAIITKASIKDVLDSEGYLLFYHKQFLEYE
Outline: as §1

[3] = molecular target: USP24 (UniProt Q9UPU5)
Sequence of USP24 (Q9UPU5 whole entry): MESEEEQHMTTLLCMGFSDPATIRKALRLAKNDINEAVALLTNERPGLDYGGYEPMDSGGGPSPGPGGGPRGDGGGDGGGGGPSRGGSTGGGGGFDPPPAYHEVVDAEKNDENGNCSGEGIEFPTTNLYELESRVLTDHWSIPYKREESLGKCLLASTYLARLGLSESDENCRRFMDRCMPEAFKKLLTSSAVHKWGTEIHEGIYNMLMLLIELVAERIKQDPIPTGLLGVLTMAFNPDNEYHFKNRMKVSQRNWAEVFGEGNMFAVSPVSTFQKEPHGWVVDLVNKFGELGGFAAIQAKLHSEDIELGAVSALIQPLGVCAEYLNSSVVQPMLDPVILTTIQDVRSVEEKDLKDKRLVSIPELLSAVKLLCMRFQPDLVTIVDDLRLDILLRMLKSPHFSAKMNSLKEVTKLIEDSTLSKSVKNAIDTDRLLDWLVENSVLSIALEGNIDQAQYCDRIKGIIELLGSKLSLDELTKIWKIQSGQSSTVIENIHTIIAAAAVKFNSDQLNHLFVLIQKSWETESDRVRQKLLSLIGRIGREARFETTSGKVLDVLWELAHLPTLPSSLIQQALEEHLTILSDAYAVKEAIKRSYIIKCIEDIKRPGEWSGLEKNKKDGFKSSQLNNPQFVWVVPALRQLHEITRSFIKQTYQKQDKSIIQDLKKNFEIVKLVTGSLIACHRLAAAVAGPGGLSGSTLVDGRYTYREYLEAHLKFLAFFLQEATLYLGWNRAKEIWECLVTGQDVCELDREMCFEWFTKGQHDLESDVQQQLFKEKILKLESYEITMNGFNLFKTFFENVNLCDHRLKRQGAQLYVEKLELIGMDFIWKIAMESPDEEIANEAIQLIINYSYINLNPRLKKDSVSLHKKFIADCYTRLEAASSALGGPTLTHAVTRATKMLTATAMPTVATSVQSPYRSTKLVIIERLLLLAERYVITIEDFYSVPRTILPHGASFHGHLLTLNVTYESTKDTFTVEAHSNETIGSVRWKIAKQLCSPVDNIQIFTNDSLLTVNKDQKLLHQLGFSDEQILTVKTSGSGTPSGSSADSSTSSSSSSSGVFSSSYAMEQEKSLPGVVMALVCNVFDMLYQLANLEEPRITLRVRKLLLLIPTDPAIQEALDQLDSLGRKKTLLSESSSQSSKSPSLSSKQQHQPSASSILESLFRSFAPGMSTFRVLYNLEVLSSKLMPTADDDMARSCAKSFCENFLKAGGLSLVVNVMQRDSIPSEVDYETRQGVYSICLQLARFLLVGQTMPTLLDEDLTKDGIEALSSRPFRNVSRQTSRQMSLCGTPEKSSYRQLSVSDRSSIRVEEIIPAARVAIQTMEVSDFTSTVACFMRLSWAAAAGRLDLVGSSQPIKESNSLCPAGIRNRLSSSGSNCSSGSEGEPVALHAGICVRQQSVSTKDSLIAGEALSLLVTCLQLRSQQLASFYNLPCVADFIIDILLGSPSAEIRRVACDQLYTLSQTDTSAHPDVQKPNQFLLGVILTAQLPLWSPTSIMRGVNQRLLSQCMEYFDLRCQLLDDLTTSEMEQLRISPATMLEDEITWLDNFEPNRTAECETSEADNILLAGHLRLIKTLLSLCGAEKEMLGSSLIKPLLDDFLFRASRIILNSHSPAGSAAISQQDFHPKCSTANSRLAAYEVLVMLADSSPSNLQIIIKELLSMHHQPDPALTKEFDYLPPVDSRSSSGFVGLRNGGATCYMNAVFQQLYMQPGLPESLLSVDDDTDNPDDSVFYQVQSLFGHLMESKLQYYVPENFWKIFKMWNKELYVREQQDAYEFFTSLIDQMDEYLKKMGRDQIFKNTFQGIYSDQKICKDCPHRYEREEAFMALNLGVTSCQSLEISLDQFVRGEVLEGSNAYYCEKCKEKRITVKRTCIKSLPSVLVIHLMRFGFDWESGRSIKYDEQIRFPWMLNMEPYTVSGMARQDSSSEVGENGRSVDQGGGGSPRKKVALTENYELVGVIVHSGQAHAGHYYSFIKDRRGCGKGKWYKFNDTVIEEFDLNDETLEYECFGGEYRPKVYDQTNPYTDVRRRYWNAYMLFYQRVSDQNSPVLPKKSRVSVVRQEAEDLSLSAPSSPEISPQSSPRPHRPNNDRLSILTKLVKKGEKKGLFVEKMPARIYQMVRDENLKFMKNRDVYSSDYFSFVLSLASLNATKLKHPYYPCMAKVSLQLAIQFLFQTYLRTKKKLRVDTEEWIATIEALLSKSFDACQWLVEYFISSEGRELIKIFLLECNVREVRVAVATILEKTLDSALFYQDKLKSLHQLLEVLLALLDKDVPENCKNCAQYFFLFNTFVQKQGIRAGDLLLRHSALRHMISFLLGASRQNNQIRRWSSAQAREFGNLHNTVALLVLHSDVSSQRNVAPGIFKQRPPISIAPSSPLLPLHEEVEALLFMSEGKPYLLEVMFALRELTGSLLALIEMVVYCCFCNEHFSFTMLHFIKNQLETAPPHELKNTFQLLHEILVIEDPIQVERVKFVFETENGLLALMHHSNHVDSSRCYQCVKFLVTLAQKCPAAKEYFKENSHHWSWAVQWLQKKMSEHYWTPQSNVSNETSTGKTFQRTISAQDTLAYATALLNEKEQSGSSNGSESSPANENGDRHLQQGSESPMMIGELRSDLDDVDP
Outline: as §1

[4] = molecular target: T3, USP25 (UniProt Q9UHP3)
T3 sequence (whole entry): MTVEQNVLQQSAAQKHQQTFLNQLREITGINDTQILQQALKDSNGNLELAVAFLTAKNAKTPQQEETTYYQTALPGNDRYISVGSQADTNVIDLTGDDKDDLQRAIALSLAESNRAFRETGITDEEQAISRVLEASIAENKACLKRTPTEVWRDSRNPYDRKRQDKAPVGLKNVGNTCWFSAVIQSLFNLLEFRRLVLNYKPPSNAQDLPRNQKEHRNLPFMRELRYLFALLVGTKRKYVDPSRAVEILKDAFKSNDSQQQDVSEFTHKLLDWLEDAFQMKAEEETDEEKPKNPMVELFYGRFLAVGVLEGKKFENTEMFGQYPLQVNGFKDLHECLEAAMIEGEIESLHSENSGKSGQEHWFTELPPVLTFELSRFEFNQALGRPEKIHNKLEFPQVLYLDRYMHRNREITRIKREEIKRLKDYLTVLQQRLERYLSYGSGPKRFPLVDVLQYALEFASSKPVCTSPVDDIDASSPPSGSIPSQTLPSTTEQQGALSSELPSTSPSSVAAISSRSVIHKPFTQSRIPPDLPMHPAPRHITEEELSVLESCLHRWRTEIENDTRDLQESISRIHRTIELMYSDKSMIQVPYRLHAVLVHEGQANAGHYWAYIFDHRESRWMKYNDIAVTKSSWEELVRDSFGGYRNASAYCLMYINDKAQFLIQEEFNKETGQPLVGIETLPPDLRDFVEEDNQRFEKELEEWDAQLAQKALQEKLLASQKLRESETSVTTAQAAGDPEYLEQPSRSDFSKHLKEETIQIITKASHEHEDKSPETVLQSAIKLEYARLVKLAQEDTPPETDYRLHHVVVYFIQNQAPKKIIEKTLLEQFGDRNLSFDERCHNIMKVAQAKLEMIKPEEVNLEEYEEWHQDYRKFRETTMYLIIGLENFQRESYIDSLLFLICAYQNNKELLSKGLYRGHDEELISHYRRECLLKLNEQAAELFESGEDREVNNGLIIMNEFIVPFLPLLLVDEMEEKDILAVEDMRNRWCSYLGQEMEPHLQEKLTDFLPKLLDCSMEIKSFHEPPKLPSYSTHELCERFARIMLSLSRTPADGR
Outline: as §1

[5] = molecular target: T4, USP28 (UniProt Q96RU2)
T4 sequence (whole entry): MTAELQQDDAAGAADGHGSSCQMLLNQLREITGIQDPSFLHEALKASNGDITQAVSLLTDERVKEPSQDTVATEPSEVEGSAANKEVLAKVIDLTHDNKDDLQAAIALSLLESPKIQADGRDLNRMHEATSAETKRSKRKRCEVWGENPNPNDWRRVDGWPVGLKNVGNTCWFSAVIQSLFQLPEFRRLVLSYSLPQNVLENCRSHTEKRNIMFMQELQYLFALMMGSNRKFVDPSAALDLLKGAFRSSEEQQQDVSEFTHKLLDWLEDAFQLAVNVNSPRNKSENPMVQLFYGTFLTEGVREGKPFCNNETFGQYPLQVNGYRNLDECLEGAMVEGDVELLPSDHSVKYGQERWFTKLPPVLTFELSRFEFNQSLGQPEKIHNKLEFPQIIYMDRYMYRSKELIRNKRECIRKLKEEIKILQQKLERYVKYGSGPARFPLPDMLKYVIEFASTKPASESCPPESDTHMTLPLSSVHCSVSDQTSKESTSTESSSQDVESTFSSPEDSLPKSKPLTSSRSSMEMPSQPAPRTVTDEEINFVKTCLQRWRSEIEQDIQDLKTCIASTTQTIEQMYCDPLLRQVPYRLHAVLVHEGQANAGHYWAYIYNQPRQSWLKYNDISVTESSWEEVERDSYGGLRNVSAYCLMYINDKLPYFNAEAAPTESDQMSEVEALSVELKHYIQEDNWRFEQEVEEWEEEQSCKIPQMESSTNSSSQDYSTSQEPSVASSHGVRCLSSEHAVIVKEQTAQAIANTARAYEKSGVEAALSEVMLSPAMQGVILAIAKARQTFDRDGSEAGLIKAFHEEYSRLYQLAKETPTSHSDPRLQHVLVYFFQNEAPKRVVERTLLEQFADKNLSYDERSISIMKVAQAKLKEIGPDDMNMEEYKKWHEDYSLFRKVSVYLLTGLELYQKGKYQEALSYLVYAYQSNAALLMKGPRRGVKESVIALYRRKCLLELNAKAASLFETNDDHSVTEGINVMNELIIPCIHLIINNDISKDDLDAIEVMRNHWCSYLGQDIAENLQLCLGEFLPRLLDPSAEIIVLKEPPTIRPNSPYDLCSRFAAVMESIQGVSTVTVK
Outline: as §1

Measured: log2 ratio of Biotin-Ahx-Ub-VS probe labelling

Cl.Cn1cnc2cc(CNC(=O)CCl)ccc21
inactive: [1] -0.154 | [2] 0.00285 | [3] -0.0163 | [4] -0.177 | [5] -0.154
